Assay results published in PubChem BioAssay AID1159580 (chemical genetic matrix, 2015).
In all, about 5,500 compounds went through this assay and about 2,000 (36%) were called active. Another 18% or so got no clear call; they are omitted. The list shows a part of the results. Values without a mark were called inactive. Cut-off read from the data, not from the text of the source: active = normalized growth mostly below about 0.91 (no sharp cut-off); inconclusive = no clear call, values can overlap the other calls; inactive = mostly above about 0.92.

Test: chemical genetic growth profiling, strain panel (AID 1159580);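 note: tested at 20 µM; growth read once vehicle control cultures reached saturation at 30 °C; 1 = growth at the plate median or of vehicle wells; lower values mean less growth of the strain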
Conditions: growth OD

C[C@@H]1CC[C@@]2(OC1)OC1C(O)C3C4CC[C@H]5C[C@H](O[C@@H]6O[C@H](CO)[C@H](O[C@@H]7O[C@H](CO)[C@@H](O)[C@H](O[C@@H]8OC[C@@H](O)[C@H](O)[C@H]8O)[C@H]7O[C@@H]7O[C@H](CO)[C@H](O)[C@H](O[C@@H]8O[C@H](CO)[C@@H](O)[C@H](O)[C@H]8O)[C@H]7O)[C@H](O)[C@H]6O)[C@H](O)C[C@]5(C)C4CC[C@]3(C)C1[C@@H]2C (stereo partly specified)
normalized growth (S. cerevisiae deletion strains, locus YJR043C, strain POL32, hits give low values): 0.0654 (active)
normalized growth (S. cerevisiae deletion strains, locus YJR066W, strain TOR1, hits give low values): -0.00057 (active)
normalized growth (S. cerevisiae deletion strains, locus YKL009W, strain mrt4, hits give low values): 0.0811 (active)
normalized growth (S. cerevisiae deletion strains, locus YKL068W, hits give low values): 0.0538 (active)
normalized growth (S. cerevisiae deletion strains, locus YKL085W, strain MDH1 (second series), hits give low values): 0.0597 (active)
normalized growth (S. cerevisiae deletion strains, locus YKL085W, strain MDH1, hits give low values): 0.0597 (active)
normalized growth (S. cerevisiae deletion strains, locus YKL160W, strain elf1, hits give low values): 1.01
normalized growth (S. cerevisiae deletion strains, locus YKR001C, strain vps1, hits give low values): 0.0628 (active)
normalized growth (S. cerevisiae deletion strains, locus YKR026C, strain gcn3, hits give low values): 1.03
normalized growth (S. cerevisiae deletion strains, locus YKR091W, strain srl3, hits give low values): 1.02
normalized growth (S. cerevisiae deletion strains, locus YLL001W, strain dnm1, hits give low values): 0.962
normalized growth (S. cerevisiae deletion strains, locus YLL026W, hits give low values): 1.01
normalized growth (S. cerevisiae deletion strains, locus YLL041C, strain sdh2, hits give low values): 1.02
normalized growth (S. cerevisiae deletion strains, locus YLR027C, strain aat2, hits give low values): 1.01
normalized growth (S. cerevisiae deletion strains, locus YLR039C, strain RIC1, hits give low values): 0.0908 (active)
normalized growth (S. cerevisiae deletion strains, locus YLR058C, strain SHM2, hits give low values): 0.0509 (active)
normalized growth (S. cerevisiae deletion strains, locus YLR102C, strain apc9, hits give low values): 0.0549 (active)
normalized growth (S. cerevisiae deletion strains, locus YLR113W, strain HOG1, hits give low values): 0.124 (active)
normalized growth (S. cerevisiae deletion strains, locus YLR221C, strain rsa3, hits give low values): 0.926
normalized growth (S. cerevisiae deletion strains, locus YLR258W, strain gsy2, hits give low values): 1.02
normalized growth (S. cerevisiae deletion strains, locus YLR262C, strain YPT6 (second series), hits give low values): 0.598 (active)
normalized growth (S. cerevisiae deletion strains, locus YLR262C, strain YPT6, hits give low values): 0.112 (active)
normalized growth (S. cerevisiae deletion strains, locus YLR268W, strain sec22, hits give low values): 0.0616 (active)
normalized growth (S. cerevisiae deletion strains, locus YLR320W, strain mms22, hits give low values): 0.985
normalized growth (S. cerevisiae deletion strains, locus YLR342W, strain FKS1, hits give low values): 0.991
normalized growth (S. cerevisiae deletion strains, locus YLR357W, strain rsc2, hits give low values): 0.875
normalized growth (S. cerevisiae deletion strains, locus YLR370C, strain arc18, hits give low values): 1.02
normalized growth (S. cerevisiae deletion strains, locus YLR371W, strain rom2, hits give low values): 0.0571 (active)
normalized growth (S. cerevisiae deletion strains, locus YLR384C, strain iki3, hits give low values): 1.04
normalized growth (S. cerevisiae deletion strains, locus YLR418C, strain cdc73, hits give low values): 0.0973 (active)
normalized growth (S. cerevisiae deletion strains, locus YML016C, strain PPZ1, hits give low values): 0.0492 (active)
normalized growth (S. cerevisiae deletion strains, locus YML032C, strain rad52, hits give low values): 0.0633 (active)
normalized growth (S. cerevisiae deletion strains, locus YML120C, strain ndi1, hits give low values): 0.925
normalized growth (S. cerevisiae deletion strains, locus YML124C, strain tub3, hits give low values): 0.0557 (active)
normalized growth (S. cerevisiae deletion strains, locus YMR058W, strain fet3, hits give low values): 1.01
normalized growth (S. cerevisiae deletion strains, locus YMR078C, strain ctf18, hits give low values): 0.064 (active)
normalized growth (S. cerevisiae deletion strains, locus YMR125W, strain sto1, hits give low values): 1.03
normalized growth (S. cerevisiae deletion strains, locus YMR129W, hits give low values): 1.03
normalized growth (S. cerevisiae deletion strains, locus YMR205C, strain PFK2, hits give low values): 0.977
normalized growth (S. cerevisiae deletion strains, locus YMR223W, strain ubp8, hits give low values): 0.0562 (active)
normalized growth (S. cerevisiae deletion strains, locus YMR263W, strain SAP30, hits give low values): 0.055 (active)
normalized growth (S. cerevisiae deletion strains, locus YMR307W, strain GAS1, hits give low values): 0.13 (active)
normalized growth (S. cerevisiae deletion strains, locus YNL067W, strain RPL9B, hits give low values): 0.0474 (active)
normalized growth (S. cerevisiae deletion strains, locus YNL071W, strain lat1, hits give low values): 1.03
normalized growth (S. cerevisiae deletion strains, locus YNL153C, strain GIM3, hits give low values): 0.0551 (active)
normalized growth (S. cerevisiae deletion strains, locus YNL183C, strain NPR1, hits give low values): -0.00129 (active)
normalized growth (S. cerevisiae deletion strains, locus YNL209W, strain ssb2, hits give low values): 1.03
normalized growth (S. cerevisiae deletion strains, locus YNL233W, strain BNI4, hits give low values): 0.0568 (active)
normalized growth (S. cerevisiae deletion strains, locus YNL248C, strain rpa49, hits give low values): 1.02
normalized growth (S. cerevisiae deletion strains, locus YNL250W, strain rad50, hits give low values): 0.0602 (active)
normalized growth (S. cerevisiae deletion strains, locus YNL271C, strain bni1, hits give low values): 0.0573 (active)
normalized growth (S. cerevisiae deletion strains, locus YNL298W, strain CLA4, hits give low values): 0.0588 (active)
normalized growth (S. cerevisiae deletion strains, locus YNL307C, strain MCK1, hits give low values): 0.063 (active)
normalized growth (S. cerevisiae deletion strains, locus YNL322C, strain KRE1 (second series), hits give low values): 1.04
normalized growth (S. cerevisiae deletion strains, locus YNR049C, strain mso1, hits give low values): 1.03
normalized growth (S. cerevisiae deletion strains, locus YNR052C, strain pop2, hits give low values): 0.0596 (active)
normalized growth (S. cerevisiae deletion strains, locus YOL006C, strain TOP1, hits give low values): 0.131 (active)
normalized growth (S. cerevisiae deletion strains, locus YOL012C, strain htz1): 0.172 (active)
normalized growth (S. cerevisiae deletion strains, locus YOL147C, strain pex11, hits give low values): 0.0607 (active)
normalized growth (S. cerevisiae deletion strains, locus YOR001W, strain rrp6, hits give low values): 0.939
normalized growth (S. cerevisiae deletion strains, locus YOR061W, strain CKA2, hits give low values): 0.0464 (active)
normalized growth (S. cerevisiae deletion strains, locus YOR069W, strain VPS5, hits give low values): 0.05 (active)
normalized growth (S. cerevisiae deletion strains, locus YOR070C, strain gyp1, hits give low values): 1.02
normalized growth (S. cerevisiae deletion strains, locus YOR080W, strain dia2, hits give low values): 1.04
normalized growth (S. cerevisiae deletion strains, locus YOR083W, strain WHI5, hits give low values): 0.974
normalized growth (S. cerevisiae deletion strains, locus YOR106W, strain vam3, hits give low values): 0.919
normalized growth (S. cerevisiae deletion strains, locus YOR136W, strain idh2, hits give low values): 0.0668 (active)
normalized growth (S. cerevisiae deletion strains, locus YOR144C, strain elg1, hits give low values): 0.0588 (active)
normalized growth (S. cerevisiae deletion strains, locus YOR184W, strain ser1, hits give low values): 0.0693 (active)
normalized growth (S. cerevisiae deletion strains, locus YOR231W, strain MKK1, hits give low values): 0.0965 (active)
normalized growth (S. cerevisiae deletion strains, locus YOR265W, strain rbl2, hits give low values): 1.04
normalized growth (S. cerevisiae deletion strains, locus YOR270C, strain vph1, hits give low values): 0.99
normalized growth (S. cerevisiae deletion strains, locus YOR290C, strain snf2, hits give low values): 0.964
normalized growth (S. cerevisiae deletion strains, locus YOR316C, strain cot1, hits give low values): 0.0539 (active)
normalized growth (S. cerevisiae deletion strains, locus YPL051W, strain arl3, hits give low values): 0.95
normalized growth (S. cerevisiae deletion strains, locus YPL078C, strain atp4, hits give low values): 0.968
normalized growth (S. cerevisiae deletion strains, locus YPL106C, strain sse1, hits give low values): 0.671 (active)
normalized growth (S. cerevisiae deletion strains, locus YPL240C, strain hsp82, hits give low values): 1
normalized growth (S. cerevisiae deletion strains, locus YPL241C, strain CIN2, hits give low values): 0.0482 (active)
normalized growth (S. cerevisiae deletion strains, locus YPL256C, strain CLN2, hits give low values): 0.109 (active)
normalized growth (S. cerevisiae deletion strains, locus YPR119W, strain clb2, hits give low values): 0.0604 (active)
normalized growth (S. cerevisiae deletion strains, locus YPR141C, strain kar3, hits give low values): 0.0605 (active)
normalized growth (S. cerevisiae deletion strains, locus YPR163C, strain tif3, hits give low values): 0.0646 (active)
normalized growth (S. cerevisiae deletion strains, locus YPR167C, strain met16, hits give low values): 0.0578 (active)
normalized growth (S. cerevisiae deletion strains, strain wtn01, hits give low values): 0.0611 (active)
normalized growth (S. cerevisiae strains, strain wild type, hits give low values): 0.0496 (active)
